# Data: article PMC7862700, “An all-to-all approach to the identification of sequence-specific readers for epigenetic DNA modifications on cytosine”
# How the values were obtained:
# Test in all cases: DAPPL (digital affinity profiling via proximity ligation, sequencing); 10 mM Tris-HCl pH 7.5, 50 mM NaCl, 1 mM DTT, 4% glycerol, room temperature, 30 min; GST-TFs on glutathione beads, 16-mer random dsDNA library, 0.1% formaldehyde crosslink after washing; high values mean tight binding
# FLI1 = target: T1, FLI1 (Homo sapiens, UniProt Q01543 1-452); details: protein: recombinant; tags: N-terminal GST; dsDNA, one strand shown
# T1 sequence: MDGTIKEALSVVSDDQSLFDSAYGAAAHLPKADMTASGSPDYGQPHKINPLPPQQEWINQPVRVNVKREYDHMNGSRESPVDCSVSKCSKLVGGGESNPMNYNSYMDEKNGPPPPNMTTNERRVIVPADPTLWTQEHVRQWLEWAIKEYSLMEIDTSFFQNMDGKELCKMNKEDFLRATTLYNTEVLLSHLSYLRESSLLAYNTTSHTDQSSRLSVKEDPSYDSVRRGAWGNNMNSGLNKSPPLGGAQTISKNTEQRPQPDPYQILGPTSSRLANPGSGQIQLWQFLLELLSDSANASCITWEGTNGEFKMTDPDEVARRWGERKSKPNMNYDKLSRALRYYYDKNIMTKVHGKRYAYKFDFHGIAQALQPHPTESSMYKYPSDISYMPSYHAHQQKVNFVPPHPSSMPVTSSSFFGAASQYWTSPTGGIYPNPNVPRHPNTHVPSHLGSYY
# Procedure, shortened: (§1)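 After expression in yeast as GST fusions, human transcription factors were bound to glutathione beads, DNA-barcoded and mixed with a tag-only sample. The pools were incubated with 200 nmole of a 16-mer random double-stranded DNA library in Tris/NaCl/DTT/glycerol buffer (30 min, room temperature), washed and crosslinked with 0.1% formaldehyde. Proximity ligation with BsaI/T4 ligase ran for 1 h at 37 °C, before PCR amplification and sequencing on an Illumina NextSeq500. Binding signal is a hexamer's read frequency for a factor divided by its frequency for the tag-only sample.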
# ELK1 = target: T2, ELK1 (Homo sapiens, UniProt P19419 1-428); details: protein: recombinant; tags: N-terminal GST; dsDNA, one strand shown
# T2 sequence: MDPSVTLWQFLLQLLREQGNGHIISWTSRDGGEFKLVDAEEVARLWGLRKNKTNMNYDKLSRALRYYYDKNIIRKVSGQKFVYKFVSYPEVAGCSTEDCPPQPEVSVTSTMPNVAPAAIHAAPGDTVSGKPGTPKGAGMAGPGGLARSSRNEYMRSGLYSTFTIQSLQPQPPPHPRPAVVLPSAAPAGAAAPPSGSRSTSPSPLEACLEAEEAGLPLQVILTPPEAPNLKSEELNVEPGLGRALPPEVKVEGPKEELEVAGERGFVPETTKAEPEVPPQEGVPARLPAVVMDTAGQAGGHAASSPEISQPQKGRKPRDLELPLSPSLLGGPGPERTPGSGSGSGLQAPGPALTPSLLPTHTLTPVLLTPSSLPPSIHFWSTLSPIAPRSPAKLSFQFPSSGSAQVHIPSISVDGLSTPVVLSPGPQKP
# Procedure, shortened: as §1
# GABPA = target: T3, GABPA (Homo sapiens, UniProt Q06546 1-454); details: protein: recombinant; tags: N-terminal GST; dsDNA, one strand shown
# T3 sequence: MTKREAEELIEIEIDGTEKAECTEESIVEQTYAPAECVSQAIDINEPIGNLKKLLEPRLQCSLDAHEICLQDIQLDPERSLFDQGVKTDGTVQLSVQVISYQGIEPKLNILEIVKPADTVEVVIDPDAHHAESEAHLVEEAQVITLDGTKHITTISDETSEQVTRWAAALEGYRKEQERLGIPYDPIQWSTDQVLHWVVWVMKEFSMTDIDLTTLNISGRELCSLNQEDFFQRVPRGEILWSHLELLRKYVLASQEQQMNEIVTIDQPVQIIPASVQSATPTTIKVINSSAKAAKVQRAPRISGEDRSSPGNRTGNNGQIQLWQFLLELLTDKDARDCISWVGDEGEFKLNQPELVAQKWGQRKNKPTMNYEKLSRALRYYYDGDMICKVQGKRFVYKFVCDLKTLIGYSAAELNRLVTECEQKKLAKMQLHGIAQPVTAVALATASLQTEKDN
# Procedure, shortened: as §1
# ERG = target: T4, ERG (Homo sapiens, UniProt P11308 1-479); details: protein: recombinant; tags: N-terminal GST; dsDNA, one strand shown
# T4 sequence: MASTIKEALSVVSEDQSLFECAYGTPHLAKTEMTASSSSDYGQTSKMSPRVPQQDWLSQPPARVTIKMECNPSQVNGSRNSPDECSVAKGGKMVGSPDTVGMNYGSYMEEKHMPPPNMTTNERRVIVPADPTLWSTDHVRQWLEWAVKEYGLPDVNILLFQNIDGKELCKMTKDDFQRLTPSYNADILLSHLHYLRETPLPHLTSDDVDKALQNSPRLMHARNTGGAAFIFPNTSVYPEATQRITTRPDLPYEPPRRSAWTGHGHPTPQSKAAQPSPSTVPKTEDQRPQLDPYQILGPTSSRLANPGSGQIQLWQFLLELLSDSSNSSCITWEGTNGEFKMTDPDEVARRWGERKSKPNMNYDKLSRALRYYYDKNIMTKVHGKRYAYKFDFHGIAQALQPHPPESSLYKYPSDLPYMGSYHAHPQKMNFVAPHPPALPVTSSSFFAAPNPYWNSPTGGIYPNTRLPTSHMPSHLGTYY
# Procedure, shortened: as §1
# ELF1 = ELF1 (Homo sapiens, UniProt P32519 1-619); details: protein: recombinant; tags: N-terminal GST; dsDNA, one strand shown
# Procedure, shortened: as §1
# EHF = target: T5, EHF (Homo sapiens, UniProt Q9NZC4 1-300); details: protein: recombinant; tags: N-terminal GST; dsDNA, one strand shown
# T5 sequence: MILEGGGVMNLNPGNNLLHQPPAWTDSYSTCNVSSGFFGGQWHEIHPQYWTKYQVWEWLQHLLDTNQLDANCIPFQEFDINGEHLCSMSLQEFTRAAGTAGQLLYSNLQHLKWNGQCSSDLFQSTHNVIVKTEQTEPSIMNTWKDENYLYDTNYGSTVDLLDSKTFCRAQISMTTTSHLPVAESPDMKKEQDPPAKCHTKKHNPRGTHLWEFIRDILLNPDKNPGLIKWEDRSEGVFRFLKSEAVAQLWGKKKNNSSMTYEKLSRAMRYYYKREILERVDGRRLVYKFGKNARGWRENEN
# Procedure, shortened: as §1
# SPI1 = SPI1 (Homo sapiens, UniProt P17947 1-270); details: protein: recombinant; tags: N-terminal GST; dsDNA, one strand shown
# Procedure, shortened: as §1
# SPIB = SPIB (Homo sapiens, UniProt Q01892 1-262); details: protein: recombinant; tags: N-terminal GST; dsDNA, one strand shown
# Procedure, shortened: as §1
# ELK3 = target: T6, ELK3 (Homo sapiens, UniProt P41970 1-407); details: protein: recombinant; tags: N-terminal GST; dsDNA, one strand shown
# T6 sequence: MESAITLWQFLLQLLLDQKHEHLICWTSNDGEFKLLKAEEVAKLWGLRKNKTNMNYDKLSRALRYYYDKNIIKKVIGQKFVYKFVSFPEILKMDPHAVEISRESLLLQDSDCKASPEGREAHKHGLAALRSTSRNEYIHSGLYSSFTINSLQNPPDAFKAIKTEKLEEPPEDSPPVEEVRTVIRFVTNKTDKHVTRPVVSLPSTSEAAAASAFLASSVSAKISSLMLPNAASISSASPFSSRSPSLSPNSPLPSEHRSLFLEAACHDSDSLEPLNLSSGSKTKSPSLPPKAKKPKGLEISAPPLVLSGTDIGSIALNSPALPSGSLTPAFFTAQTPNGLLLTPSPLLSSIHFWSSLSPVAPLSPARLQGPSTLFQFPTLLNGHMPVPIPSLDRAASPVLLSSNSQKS
# Procedure, shortened: as §1
# FEV = target: T7, FEV (Homo sapiens, UniProt Q99581 1-238); details: protein: recombinant; tags: N-terminal GST; dsDNA, one strand shown
# T7 sequence: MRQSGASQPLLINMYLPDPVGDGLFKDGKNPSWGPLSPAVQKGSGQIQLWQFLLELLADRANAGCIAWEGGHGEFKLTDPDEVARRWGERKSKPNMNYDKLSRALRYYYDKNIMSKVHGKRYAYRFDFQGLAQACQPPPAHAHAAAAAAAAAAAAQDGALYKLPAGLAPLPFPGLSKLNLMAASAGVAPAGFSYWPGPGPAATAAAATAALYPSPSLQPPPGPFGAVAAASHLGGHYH
# Procedure, shortened: as §1
# ETV5 = ETV5 (Homo sapiens, UniProt P41161 1-510); details: protein: recombinant; tags: N-terminal GST; dsDNA, one strand shown
# Procedure, shortened: as §1
# HSF1 = HSF1 (Homo sapiens, UniProt Q00613 1-529); details: protein: recombinant; tags: N-terminal GST; chain copies: 3; dsDNA, one strand shown
# Procedure, shortened: as §1
# SPIC = target: T8, SPIC (Homo sapiens, UniProt Q8N5J4 1-248); details: protein: recombinant; tags: N-terminal GST; dsDNA, one strand shown
# T8 sequence: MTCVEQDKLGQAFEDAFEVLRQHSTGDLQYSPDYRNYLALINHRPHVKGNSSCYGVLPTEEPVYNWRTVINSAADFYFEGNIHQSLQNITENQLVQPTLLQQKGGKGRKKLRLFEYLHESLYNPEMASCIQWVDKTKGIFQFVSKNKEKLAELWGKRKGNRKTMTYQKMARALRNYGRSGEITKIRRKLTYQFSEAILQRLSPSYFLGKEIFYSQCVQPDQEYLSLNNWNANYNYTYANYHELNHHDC
# Procedure, shortened: as §1
# ELF4 = ELF4 (Homo sapiens, UniProt Q99607 1-663); details: protein: recombinant; tags: N-terminal GST; dsDNA, one strand shown
# Procedure, shortened: as §1
# ELK4 = target: T9, ELK4 (Homo sapiens, UniProt P28324-2 1-405); details: protein: recombinant; tags: N-terminal GST; dsDNA, one strand shown
# T9 sequence: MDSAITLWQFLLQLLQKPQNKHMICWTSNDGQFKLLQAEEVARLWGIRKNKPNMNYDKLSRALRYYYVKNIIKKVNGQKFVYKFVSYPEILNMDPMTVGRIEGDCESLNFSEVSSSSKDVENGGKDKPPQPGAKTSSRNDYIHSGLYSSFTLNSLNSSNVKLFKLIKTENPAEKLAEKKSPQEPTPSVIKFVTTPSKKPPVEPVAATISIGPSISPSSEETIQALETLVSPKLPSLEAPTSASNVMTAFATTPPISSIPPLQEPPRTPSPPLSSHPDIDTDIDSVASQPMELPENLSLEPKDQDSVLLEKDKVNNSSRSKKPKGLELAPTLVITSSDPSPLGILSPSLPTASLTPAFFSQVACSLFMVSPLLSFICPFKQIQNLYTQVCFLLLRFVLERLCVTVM
# Procedure, shortened: as §1
# ETV2 = target: T10, ETV2 (Homo sapiens, UniProt O00321 1-342); details: protein: recombinant; tags: N-terminal GST; dsDNA, one strand shown
# T10 sequence: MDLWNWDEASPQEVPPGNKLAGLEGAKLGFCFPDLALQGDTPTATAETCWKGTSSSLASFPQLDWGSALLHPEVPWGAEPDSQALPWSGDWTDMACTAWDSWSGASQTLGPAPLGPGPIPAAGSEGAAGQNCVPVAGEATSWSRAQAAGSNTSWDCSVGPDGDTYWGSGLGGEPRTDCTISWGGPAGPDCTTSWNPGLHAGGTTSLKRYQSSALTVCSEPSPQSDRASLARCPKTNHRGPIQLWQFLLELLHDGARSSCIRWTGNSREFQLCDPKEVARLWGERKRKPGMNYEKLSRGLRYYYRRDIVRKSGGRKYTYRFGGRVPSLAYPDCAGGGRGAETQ
# Procedure, shortened: as §1
# ELF3 = target: T11, ELF3 (Homo sapiens, UniProt P78545 1-371); details: protein: recombinant; tags: N-terminal GST; dsDNA, one strand shown
# T11 sequence: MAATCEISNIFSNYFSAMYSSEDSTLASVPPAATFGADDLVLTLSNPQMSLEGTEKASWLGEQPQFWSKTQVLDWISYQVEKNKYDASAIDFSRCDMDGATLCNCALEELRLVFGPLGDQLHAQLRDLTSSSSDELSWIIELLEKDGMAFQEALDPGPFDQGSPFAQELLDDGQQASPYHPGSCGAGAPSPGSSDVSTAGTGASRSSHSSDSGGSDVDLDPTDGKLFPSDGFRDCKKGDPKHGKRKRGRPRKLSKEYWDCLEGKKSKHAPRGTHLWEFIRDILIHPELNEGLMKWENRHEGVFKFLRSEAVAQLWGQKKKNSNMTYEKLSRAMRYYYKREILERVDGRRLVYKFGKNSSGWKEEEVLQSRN
# Procedure, shortened: as §1
# CRX = CRX (Homo sapiens, UniProt O43186 1-299); details: protein: recombinant; tags: N-terminal GST; dsDNA, one strand shown
# Procedure, shortened: as §1
# ETV1 = ETV1 (Homo sapiens, UniProt P50549 1-477); details: protein: recombinant; tags: N-terminal GST; dsDNA, one strand shown
# Procedure, shortened: as §1
# Sequence of ELF1 (P32519 whole entry): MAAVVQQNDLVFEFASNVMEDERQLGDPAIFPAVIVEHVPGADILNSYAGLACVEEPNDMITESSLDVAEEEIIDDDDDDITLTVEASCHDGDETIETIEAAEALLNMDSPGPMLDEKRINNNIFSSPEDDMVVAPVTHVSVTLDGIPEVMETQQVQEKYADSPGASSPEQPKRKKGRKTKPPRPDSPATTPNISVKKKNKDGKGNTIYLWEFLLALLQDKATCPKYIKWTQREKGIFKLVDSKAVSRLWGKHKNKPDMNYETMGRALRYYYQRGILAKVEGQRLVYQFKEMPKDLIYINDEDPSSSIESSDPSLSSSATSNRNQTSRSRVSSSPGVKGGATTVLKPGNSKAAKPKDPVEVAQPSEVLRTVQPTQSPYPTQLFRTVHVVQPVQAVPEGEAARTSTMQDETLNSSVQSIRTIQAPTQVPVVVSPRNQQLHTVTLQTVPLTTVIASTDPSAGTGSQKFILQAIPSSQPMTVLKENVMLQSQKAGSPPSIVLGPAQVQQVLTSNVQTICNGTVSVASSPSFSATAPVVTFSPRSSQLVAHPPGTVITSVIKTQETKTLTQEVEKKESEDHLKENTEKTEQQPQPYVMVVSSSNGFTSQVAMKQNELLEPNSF
# Sequence of HSF1 (Q00613 whole entry): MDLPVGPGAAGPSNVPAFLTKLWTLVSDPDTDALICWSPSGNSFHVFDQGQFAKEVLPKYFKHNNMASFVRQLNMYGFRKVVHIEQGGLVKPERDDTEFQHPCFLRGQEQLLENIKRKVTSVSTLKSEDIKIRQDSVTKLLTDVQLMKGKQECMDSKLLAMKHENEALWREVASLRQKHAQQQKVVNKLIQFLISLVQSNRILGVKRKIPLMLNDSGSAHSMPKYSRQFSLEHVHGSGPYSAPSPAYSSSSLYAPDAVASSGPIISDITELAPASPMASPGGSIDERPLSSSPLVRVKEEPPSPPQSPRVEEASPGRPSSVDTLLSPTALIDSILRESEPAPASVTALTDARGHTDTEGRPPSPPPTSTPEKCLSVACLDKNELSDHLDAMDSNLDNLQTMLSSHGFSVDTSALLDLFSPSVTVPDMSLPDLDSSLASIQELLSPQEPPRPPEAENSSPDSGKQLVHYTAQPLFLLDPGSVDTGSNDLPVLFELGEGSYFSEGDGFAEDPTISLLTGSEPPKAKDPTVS
# Sequence of ETV1 (P50549 whole entry): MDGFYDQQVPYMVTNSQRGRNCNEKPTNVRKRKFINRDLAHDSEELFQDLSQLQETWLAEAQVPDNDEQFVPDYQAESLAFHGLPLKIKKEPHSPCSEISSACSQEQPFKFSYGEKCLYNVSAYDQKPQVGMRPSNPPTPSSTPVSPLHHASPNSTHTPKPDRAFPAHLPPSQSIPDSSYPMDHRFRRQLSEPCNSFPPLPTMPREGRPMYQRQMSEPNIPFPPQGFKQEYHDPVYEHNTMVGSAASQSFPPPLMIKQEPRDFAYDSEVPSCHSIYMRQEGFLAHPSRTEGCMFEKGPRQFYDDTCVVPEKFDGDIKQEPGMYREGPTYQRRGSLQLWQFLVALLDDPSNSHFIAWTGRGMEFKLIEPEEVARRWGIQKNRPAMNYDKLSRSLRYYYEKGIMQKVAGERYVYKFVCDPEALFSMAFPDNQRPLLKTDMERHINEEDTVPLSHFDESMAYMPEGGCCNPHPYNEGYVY
# Sequence of ELF4 (Q99607 whole entry): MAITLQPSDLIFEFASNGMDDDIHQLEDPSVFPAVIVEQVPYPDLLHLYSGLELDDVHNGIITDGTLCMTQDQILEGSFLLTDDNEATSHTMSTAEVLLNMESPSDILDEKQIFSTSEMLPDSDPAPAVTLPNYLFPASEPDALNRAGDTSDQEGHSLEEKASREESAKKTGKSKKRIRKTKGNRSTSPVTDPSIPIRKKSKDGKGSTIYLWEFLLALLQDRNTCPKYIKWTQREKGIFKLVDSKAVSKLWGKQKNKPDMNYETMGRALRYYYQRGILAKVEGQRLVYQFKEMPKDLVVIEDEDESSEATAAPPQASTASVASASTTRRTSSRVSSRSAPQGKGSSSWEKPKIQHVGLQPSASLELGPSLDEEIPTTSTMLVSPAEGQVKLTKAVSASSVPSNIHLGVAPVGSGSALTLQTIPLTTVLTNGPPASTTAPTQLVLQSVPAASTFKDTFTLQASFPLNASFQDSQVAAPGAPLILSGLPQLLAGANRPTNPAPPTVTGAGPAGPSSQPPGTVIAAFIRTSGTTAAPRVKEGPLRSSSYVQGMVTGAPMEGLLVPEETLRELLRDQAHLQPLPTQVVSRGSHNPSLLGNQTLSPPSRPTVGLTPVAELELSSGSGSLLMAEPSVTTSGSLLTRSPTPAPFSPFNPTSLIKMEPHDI
# Sequence of CRX (O43186 whole entry): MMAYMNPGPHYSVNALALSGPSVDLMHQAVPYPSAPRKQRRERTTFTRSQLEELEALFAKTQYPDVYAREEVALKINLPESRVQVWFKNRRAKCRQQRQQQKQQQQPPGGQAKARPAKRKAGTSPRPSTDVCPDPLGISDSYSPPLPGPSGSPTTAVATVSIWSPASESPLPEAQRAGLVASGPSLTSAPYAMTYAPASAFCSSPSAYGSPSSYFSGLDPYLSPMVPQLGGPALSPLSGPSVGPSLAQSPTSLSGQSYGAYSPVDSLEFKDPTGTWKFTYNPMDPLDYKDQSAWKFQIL
# Sequence of SPIB (Q01892 whole entry): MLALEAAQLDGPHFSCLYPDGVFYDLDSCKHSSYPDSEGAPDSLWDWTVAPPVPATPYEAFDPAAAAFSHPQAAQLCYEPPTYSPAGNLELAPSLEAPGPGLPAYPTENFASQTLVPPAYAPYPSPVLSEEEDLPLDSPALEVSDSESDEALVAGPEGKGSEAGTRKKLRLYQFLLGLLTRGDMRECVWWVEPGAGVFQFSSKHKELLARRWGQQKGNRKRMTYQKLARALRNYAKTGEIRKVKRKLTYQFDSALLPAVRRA
# Sequence of ETV5 (P41161 whole entry): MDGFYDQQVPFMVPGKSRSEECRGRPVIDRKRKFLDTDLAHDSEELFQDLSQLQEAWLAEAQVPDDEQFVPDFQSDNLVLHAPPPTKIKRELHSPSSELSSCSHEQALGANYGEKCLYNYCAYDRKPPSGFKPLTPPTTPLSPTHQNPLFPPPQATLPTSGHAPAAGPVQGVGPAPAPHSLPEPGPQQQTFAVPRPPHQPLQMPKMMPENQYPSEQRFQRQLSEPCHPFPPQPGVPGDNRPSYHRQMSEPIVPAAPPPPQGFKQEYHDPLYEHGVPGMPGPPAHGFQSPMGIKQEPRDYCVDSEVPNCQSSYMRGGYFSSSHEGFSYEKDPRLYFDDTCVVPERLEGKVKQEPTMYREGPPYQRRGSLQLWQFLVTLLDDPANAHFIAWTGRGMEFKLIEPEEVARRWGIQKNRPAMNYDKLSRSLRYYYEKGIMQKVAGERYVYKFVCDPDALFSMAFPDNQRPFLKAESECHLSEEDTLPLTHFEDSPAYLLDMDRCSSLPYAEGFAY
sequence,measurement,setting,value
TTTTTT,binding signal,FLI1,"1.12 fold enrichment (6-mer frequency, TF over GST control)"
same,binding signal,ELK1,"1.05 fold enrichment (6-mer frequency, TF over GST control)"
same,binding signal,GABPA,"1.25 fold enrichment (6-mer frequency, TF over GST control)"
same,binding signal,ERG,"1.12 fold enrichment (6-mer frequency, TF over GST control)"
same,binding signal,ELF1,"1.25 fold enrichment (6-mer frequency, TF over GST control)"
same,binding signal,EHF,"1.2 fold enrichment (6-mer frequency, TF over GST control)"
same,binding signal,SPI1,"1.36 fold enrichment (6-mer frequency, TF over GST control)"
same,binding signal,SPIB,"1.22 fold enrichment (6-mer frequency, TF over GST control)"
same,binding signal,ELK3,"1.34 fold enrichment (6-mer frequency, TF over GST control)"
same,binding signal,FEV,"1.17 fold enrichment (6-mer frequency, TF over GST control)"
same,binding signal,ETV5,"1.23 fold enrichment (6-mer frequency, TF over GST control)"
same,binding signal,HSF1,"1.23 fold enrichment (6-mer frequency, TF over GST control)"
same,binding signal,SPIC,"1.3 fold enrichment (6-mer frequency, TF over GST control)"
same,binding signal,ELF4,"1.19 fold enrichment (6-mer frequency, TF over GST control)"
same,binding signal,ELK4,"1.17 fold enrichment (6-mer frequency, TF over GST control)"
same,binding signal,ETV2,"1.4 fold enrichment (6-mer frequency, TF over GST control)"
same,binding signal,ELF3,"1.33 fold enrichment (6-mer frequency, TF over GST control)"
same,binding signal,CRX,"1.24 fold enrichment (6-mer frequency, TF over GST control)"
same,binding signal,ETV1,"1.36 fold enrichment (6-mer frequency, TF over GST control)"
